Screening results from PubChem.
The list is not random: actives were taken first. Their share in the collection is about 4.1%.
Sm TGR block: qHTS Assay for the Inhibitors of Schistosoma Mansoni Peroxiredoxins | Schistosoma mansoni thioredoxin glutathione reductase (TGR), Q962Y6 | 360,000 compounds, 3% hits | Potency, µM (titrated, usually from 114 µM), for the others: at the top dose activity change, negative = inhibition, hits mostly inhibitors | purified TGR, DTNB reduction, TNB absorbance 405 nm; also: nearly all actives have a fitted effect of over 60% in size
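Kinetic colorimetric format: TGR-catalysed, NADPH-driven DTNB reduction monitored via TNB absorbance. Enzyme dispensed at 20 nM; compound exposure 15 min at room temperature before reaction start.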
FMDV inh: High Throughput Screening for Foot and Mouth Disease Virus Antivirals. 410,000 compounds, 1.2% hits. Potency, µM (series often up to 57.9 µM), for inactives: at the top dose activity change, negative = inhibition, hits mostly inhibitors. FMDV antiviral cell-based qHTS; calls by dose curve; tested in HEK293T cells; also: read-out not given here; nearly all actives have a fitted effect of over 45% in size
AmpC detergent: qHTS Inhibitors of AmpC Beta-Lactamase (assay with detergent); P00811; AmpC hydrolysis of nitrocefin, absorbance 480 nm, 0.01% Triton; Potency, µM (series often up to 114 µM), without a hit: at the highest dose activity change, negative = inhibition, hits mostly inhibitors; 370,000 compounds, 0.041% hits; AID 485294, 2010;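 also: 0% = no-compound wells and -100% = no-enzyme wells; nearly all actives have a fitted effect of over 25% in size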
Target sequence (P00811 whole entry, looked up): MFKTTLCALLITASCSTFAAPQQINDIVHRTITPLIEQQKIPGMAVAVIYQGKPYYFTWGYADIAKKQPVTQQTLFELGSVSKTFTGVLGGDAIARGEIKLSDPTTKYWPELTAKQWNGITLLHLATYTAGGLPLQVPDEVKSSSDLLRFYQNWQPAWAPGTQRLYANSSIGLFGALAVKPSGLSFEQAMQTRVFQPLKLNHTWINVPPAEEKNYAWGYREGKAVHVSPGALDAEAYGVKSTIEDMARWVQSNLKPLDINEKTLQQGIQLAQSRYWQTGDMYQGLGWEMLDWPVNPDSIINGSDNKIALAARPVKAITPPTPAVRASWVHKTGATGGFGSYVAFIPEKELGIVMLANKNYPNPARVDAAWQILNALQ
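AmpC (5.3 nM in the dispensed reagent) in 20 mM phosphate pH 7.0 with 0.01% (detergent screen) or 0.0001% Triton X-100 was preincubated with compounds for 15 min at room temperature. Nitrocefin was then added from an 800 uM solution, and hydrolysis was followed at 480 nm.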
AmpC no deterg: qHTS Inhibitors of AmpC Beta-Lactamase (assay without detergent). 330,000 compounds, 0.52% hits. AmpC nitrocefin hydrolysis, absorbance 480 nm, 0.0001% Triton. Potency, µM (doses to about 57.1 µM), for the others: at the top dose activity change, negative = inhibition, most hits filed as inhibitors. AID 485341, 2010;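 also: plate controls were no compound for no effect and no enzyme for full effect; nearly all actives have a fitted effect of over 20% in size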
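20 mM phosphate pH 7.0 + 0.01% (detergent screen) or 0.0001% Triton X-100; 5.3 nM AmpC reagent; cpd preinc 15 min RT; nitrocefin (800 uM stock) to start; A480 q20 s × 4 min; Activity was normalised to no-enzyme and no-compound control wells.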
AMA1-RON2 inh: qHTS for Inhibitors of AMA1-RON; Towards Development of Antimalarial Drug Lead: Primary Screen; Plasmodium falciparum AMA1 (3D7) - RON2 peptide interaction; AlphaScreen AMA1-biotinylated RON2 peptide binding; Potency, µM (series often up to 58.2 µM), without a hit: top-dose activity change, negative = inhibition, hits mostly inhibitors; 360,000 compounds, 0.2% hits; AID 720542, 2013;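 also: 0% = vehicle wells and -100% = peptide control; nearly all actives have a fitted effect of over 45% in size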
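AMA1 (3D7) with his tag at 25 nM final met compounds first, then biotinylated RON2 peptide at 25 nM; detection used donor plus acceptor beads, 10 µg/mL apiece, read by AlphaScreen after 30 min at room temperature.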
* hit, by the source's call; [ ] = dose if it differs, or a comment. Unless noted, calls follow the shape of the dose curve; as a rule, active = well fitted curve in the direction sought with a large enough effect; inconclusive = small, poorly fitted or top-dose-only effect, or another doubt; inactive = no such curve, though single readings can be large; an effect the other way counts as inactive or inconclusive. Unless noted, % is scaled to controls: 0 for no effect and ±100 for the full control effect; potency is read from the fitted curve at half-maximal effect.

Screening CCc1cc[n+](C2=C([O-])c3ccccc3C(=O)/C2=N\S(=O)(=O)c2cccs2)cc1 returned Sm TGR block inconclusive, FMDV inh inconclusive, AmpC detergent inconclusive, AmpC no deterg -22% and AMA1-RON2 inh inconclusive.
For COc1cc(C(C2C(=O)CC(C)(C)CC2=O)C2C(=O)CC(C)(C)CC2=O)ccc1OC(C)=O the results were FMDV inh 0% and AMA1-RON2 inh 5%.
CCc1nc2c(OCc3ccc(F)cc3)cccn2c1N(C)C(=O)COc1ccccc1 was read as FMDV inh 32µM* and AMA1-RON2 inh -4%.
CC1=CC(c2ccccc2)n2nc(N3C(=O)c4ccccc4C3=O)nc2N1 (stereo not drawn) was read as Sm TGR block 35µM*, FMDV inh -22%, AmpC detergent 0%, AmpC no deterg -20% and AMA1-RON2 inh 34%.
Screening O=C(Nc1cccc(F)c1)c1ccc2c(c1)N(Cc1ccccc1)C(=O)c1ccccc1S2(=O)=O returned Sm TGR block 1%, FMDV inh 0% and AmpC detergent 1%.
`CCOc1ccc(N2C(=O)NC(=O)/C(=C/c3cnc(SC)nc3)C2=O)cc1` gave Sm TGR block 8.9µM*, FMDV inh -21%, AmpC detergent 2%, AmpC no deterg -29% and AMA1-RON2 inh 5%.
For CCn1nc(C)cc1C(=O)Sc1ccc(Cl)cc1Cl the results were Sm TGR block 3.5µM*, FMDV inh inconclusive, AmpC detergent 1%, AmpC no deterg -8% and AMA1-RON2 inh 1%.
For CCOc1ccccc1NC(=O)CCS(=O)(=O)c1ccc(OC)cc1 the results were Sm TGR block -23%, FMDV inh -1%, AmpC detergent 0%, AmpC no deterg -8% and AMA1-RON2 inh -1%.
Screening COCCN(Cc1ccc(C)c(Br)c1)S(=O)(=O)c1ccc2[nH]c(=O)ccc2c1 returned Sm TGR block -17%, FMDV inh -32% and AmpC detergent -9%.
`Cn1ncc2cc(NC(=S)NC(=O)c3ccccc3)ccc21` gave Sm TGR block 18µM*, FMDV inh 24%, AmpC detergent -13%, AmpC no deterg -14% and AMA1-RON2 inh 8%.
O=C(NCC1CCCN1S(=O)(=O)c1cccs1)C(=O)Nc1ccc(F)cc1 (stereo not drawn) was read as Sm TGR block -15%, FMDV inh 31%, AmpC detergent inconclusive, AmpC no deterg 28µM* and AMA1-RON2 inh 10%.
CCOC(=O)c1nnc(-c2ccccc2)nc1Oc1ccc(Cl)cc1 was read as Sm TGR block -8%, FMDV inh 16µM*, AmpC detergent 1%, AmpC no deterg inconclusive and AMA1-RON2 inh 3%.
Cc1ccc(C(=O)NC(N2CCCC2)C(Cl)(Cl)Cl)cc1 (stereo not drawn) was read as Sm TGR block 35µM*, FMDV inh 19%, AmpC detergent inconclusive, AmpC no deterg -30% and AMA1-RON2 inh 61%.
For CC(C)OCCCn1c(=O)c2ccccc2n2c(-c3ccc(F)c(F)c3)nnc12 the results were Sm TGR block 3%, FMDV inh 11% and AmpC detergent 23%.
`O=C(Nc1ccccc1C(=O)OCc1cc(=O)n2ccsc2n1)c1cccc(F)c1` gave Sm TGR block 0%, FMDV inh 2% and AmpC detergent -11%.
For CCN(CC(=O)Nc1ccc(NC(C)=O)cc1)CC(=O)Nc1cccc2ccccc12 the results were FMDV inh -22% and AMA1-RON2 inh 56%.
COc1ccccc1-c1ccnc(-n2ncc(C(=O)N(C)C(C)c3nc(C)cs3)c2C2CC2)n1 (stereo not drawn) was read as FMDV inh 29%.
`O=C(Cn1nc(N2CCN(c3ccccc3)CC2)ccc1=O)NCc1cccc(Cl)c1` gave Sm TGR block -5%, FMDV inh -27% and AmpC detergent 0%.
